Experimental findings from PMC7862700, “An all-to-all approach to the identification of sequence-specific readers for epigenetic DNA modifications on cytosine” are described below.

Holding throughout (experiment): DAPPL (digital affinity profiling via proximity ligation, sequencing); 10 mM Tris-HCl pH 7.5, 50 mM NaCl, 1 mM DTT, 4% glycerol, room temperature, 30 min; GST-TFs on glutathione beads, 16-mer random dsDNA library, 0.1% formaldehyde crosslink after washing; high values mean tight binding
For assay [1], the target named is T1, FEV (Homo sapiens, UniProt Q99581 1-238).
T1 sequence: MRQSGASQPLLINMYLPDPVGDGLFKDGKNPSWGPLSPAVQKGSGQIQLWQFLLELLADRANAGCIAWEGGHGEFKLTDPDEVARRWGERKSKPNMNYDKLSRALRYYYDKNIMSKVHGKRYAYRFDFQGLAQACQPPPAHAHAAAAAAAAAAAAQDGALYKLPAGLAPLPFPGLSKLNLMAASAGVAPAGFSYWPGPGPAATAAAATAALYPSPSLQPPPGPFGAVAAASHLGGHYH
The conditions noted are these: protein: recombinant; tags: N-terminal GST; dsDNA, one strand shown. A digest of the protocol:
(§1)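 Human transcription factors carrying a GST fusion were produced in yeast, bound to glutathione beads, tagged with DNA barcodes and pooled together with a tag-only sample. Each pool was held with 200 nmole of a random double-stranded 16-mer DNA library in Tris/NaCl/DTT/glycerol buffer for 30 min at room temperature, then washed, crosslinked in 0.1% formaldehyde, proximity-ligated with BsaI/T4 ligase (1 h, 37 °C), PCR-amplified and sequenced on an Illumina NextSeq500. Binding signal is the read frequency of each hexamer for a given factor divided by its frequency in the tag-only sample.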

The target of assay [2] is ETV5 (Homo sapiens, UniProt P41161 1-510). The conditions noted are these: protein: recombinant; tags: N-terminal GST; dsDNA, one strand shown. The essentials:
as §1

In assay [3] the target is HSF1 (Homo sapiens, UniProt Q00613 1-529). The settings on record: protein: recombinant; tags: N-terminal GST; chain copies: 3; dsDNA, one strand shown. A digest of the protocol:
as §1

The target of assay [4] is T2, SPIC (Homo sapiens, UniProt Q8N5J4 1-248).
T2 sequence: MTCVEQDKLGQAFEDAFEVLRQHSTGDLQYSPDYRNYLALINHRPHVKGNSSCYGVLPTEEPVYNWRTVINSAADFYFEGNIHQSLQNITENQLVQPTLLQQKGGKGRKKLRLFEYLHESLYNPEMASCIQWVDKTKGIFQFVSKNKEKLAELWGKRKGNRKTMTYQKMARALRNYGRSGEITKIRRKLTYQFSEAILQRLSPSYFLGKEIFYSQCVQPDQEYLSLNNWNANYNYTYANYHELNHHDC
The conditions noted are these: protein: recombinant; tags: N-terminal GST; dsDNA, one strand shown. The essentials:
as §1

The target in assay [5] is ELF4 (Homo sapiens, UniProt Q99607 1-663). The conditions noted are these: protein: recombinant; tags: N-terminal GST; dsDNA, one strand shown. A digest of the protocol:
as §1

The target of assay [6] is T3, ELK4 (Homo sapiens, UniProt P28324-2 1-405).
T3 sequence: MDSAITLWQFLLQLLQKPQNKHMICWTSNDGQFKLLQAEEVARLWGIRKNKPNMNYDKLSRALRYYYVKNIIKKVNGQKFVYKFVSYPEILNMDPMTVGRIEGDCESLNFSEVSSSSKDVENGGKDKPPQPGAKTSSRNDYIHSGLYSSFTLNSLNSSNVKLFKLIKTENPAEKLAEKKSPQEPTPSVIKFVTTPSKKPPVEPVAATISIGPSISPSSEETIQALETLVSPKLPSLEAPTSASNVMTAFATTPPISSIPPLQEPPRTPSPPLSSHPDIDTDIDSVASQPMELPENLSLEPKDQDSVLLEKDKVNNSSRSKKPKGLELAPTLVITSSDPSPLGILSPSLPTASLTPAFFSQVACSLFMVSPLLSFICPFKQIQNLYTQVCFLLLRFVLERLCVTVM
The settings on record: protein: recombinant; tags: N-terminal GST; dsDNA, one strand shown. A digest of the protocol: as §1

Assay [7] has as its target T4, ETV2 (Homo sapiens, UniProt O00321 1-342).
T4 sequence: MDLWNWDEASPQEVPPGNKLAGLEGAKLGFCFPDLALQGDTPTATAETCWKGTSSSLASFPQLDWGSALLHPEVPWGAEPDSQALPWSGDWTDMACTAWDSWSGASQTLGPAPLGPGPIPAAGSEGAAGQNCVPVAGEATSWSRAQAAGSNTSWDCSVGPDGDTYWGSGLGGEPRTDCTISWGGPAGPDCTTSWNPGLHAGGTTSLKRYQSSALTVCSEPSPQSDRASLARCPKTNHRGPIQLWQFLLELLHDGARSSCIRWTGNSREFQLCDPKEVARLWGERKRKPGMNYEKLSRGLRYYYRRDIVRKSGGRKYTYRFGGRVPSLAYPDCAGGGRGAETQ
The settings on record: protein: recombinant; tags: N-terminal GST; dsDNA, one strand shown. A digest of the protocol:
as §1

Assay [8] has as its target T5, ELF3 (Homo sapiens, UniProt P78545 1-371).
T5 sequence: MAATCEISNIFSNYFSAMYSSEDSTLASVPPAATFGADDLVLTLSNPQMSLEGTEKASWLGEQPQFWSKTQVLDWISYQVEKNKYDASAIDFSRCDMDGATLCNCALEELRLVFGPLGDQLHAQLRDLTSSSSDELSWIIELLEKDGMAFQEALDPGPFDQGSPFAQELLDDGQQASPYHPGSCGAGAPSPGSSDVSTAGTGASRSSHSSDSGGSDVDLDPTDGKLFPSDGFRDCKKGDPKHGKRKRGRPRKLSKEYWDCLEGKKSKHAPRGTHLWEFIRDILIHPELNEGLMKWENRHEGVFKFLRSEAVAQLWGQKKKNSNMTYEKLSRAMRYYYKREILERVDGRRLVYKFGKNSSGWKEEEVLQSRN
The conditions noted are these: protein: recombinant; tags: N-terminal GST; dsDNA, one strand shown. A digest of the protocol: as §1

Assay [9] addresses CRX (Homo sapiens, UniProt O43186 1-299). The settings on record: protein: recombinant; tags: N-terminal GST; dsDNA, one strand shown. A digest of the protocol: as §1
For assay [10], the target named is ETV1 (Homo sapiens, UniProt P50549 1-477). The conditions noted are these: protein: recombinant; tags: N-terminal GST; dsDNA, one strand shown. A digest of the protocol:
as §1

Assay [11] has as its target T6, ERF (Homo sapiens, UniProt P50548 1-548).
T6 sequence: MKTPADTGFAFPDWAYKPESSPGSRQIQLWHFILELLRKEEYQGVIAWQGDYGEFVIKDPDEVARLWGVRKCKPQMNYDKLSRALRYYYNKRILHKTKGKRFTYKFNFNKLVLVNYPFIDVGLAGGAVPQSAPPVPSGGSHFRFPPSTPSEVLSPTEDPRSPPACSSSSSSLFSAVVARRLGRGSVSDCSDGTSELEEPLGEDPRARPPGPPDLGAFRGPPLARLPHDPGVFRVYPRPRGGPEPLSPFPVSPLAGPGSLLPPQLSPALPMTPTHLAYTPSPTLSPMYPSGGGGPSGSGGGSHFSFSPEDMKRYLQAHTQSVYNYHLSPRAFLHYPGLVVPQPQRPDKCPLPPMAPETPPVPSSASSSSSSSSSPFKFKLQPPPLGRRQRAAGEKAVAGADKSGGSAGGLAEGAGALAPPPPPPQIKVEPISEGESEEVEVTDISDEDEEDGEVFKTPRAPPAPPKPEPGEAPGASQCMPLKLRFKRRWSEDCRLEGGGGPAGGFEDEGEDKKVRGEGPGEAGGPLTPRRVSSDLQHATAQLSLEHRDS
The conditions noted are these: protein: recombinant; tags: N-terminal GST; dsDNA, one strand shown. The essentials: as §1

For assay [12], the target named is T7, ETV3L (Homo sapiens, UniProt Q6ZN32 1-361).
T7 sequence: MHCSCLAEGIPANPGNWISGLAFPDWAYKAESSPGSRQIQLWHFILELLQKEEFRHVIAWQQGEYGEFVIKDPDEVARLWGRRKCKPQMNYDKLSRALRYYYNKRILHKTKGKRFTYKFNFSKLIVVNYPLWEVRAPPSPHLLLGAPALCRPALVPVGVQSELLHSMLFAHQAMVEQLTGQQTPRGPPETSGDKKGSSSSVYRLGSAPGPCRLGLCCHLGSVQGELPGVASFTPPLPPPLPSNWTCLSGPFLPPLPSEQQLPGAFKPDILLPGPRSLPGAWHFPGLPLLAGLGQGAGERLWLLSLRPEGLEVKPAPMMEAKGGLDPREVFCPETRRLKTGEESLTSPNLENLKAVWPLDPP
The settings on record: protein: recombinant; tags: N-terminal GST; dsDNA, one strand shown. The essentials:
as §1

In assay [13] the target is T8, ETS2 (Homo sapiens, UniProt P15036 1-469).
T8 sequence: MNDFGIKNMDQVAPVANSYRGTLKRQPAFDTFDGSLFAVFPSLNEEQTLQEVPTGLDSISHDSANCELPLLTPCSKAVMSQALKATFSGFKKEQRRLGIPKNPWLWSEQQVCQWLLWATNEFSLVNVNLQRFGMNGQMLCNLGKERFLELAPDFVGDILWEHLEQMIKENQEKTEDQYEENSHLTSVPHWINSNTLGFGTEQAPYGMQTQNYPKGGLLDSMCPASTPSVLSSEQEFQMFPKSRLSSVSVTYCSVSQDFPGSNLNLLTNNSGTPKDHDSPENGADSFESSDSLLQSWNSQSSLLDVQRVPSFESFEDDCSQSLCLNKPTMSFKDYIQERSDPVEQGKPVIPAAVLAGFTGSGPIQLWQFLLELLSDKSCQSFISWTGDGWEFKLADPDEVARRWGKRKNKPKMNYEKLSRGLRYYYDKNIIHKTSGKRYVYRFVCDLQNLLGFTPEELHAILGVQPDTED
The conditions noted are these: protein: recombinant; tags: N-terminal GST; dsDNA, one strand shown. A digest of the protocol:
as §1

The target of assay [14] is T9, SPDEF (Homo sapiens, UniProt O95238 1-335).
T9 sequence: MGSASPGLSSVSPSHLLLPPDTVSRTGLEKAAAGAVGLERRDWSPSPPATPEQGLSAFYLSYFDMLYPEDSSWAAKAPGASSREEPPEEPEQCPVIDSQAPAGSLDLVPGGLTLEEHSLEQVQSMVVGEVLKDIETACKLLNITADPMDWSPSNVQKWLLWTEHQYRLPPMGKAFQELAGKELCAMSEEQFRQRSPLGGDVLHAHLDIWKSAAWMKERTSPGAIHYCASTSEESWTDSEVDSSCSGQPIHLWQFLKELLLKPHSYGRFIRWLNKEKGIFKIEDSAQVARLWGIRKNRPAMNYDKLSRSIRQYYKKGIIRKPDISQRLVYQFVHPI
The settings on record: protein: recombinant; tags: N-terminal GST; dsDNA, one strand shown. The essentials: as §1

In assay [15] the target is T10, ETV7 (Homo sapiens, UniProt Q9Y603 1-341).
T10 sequence: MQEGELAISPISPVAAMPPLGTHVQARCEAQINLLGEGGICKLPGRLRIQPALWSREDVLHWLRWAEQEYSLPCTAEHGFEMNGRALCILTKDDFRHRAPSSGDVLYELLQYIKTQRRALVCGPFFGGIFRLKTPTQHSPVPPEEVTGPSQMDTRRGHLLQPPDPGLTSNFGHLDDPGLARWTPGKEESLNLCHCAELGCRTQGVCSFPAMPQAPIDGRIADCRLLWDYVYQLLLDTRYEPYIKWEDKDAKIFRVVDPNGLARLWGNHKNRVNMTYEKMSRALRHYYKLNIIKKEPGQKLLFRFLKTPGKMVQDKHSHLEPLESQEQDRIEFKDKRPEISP
The conditions noted are these: protein: recombinant; tags: N-terminal GST; dsDNA, one strand shown. A digest of the protocol: as §1

Assay [16] addresses T11, ELF5 (Homo sapiens, UniProt Q9UKW6-2 1-255).
T11 sequence: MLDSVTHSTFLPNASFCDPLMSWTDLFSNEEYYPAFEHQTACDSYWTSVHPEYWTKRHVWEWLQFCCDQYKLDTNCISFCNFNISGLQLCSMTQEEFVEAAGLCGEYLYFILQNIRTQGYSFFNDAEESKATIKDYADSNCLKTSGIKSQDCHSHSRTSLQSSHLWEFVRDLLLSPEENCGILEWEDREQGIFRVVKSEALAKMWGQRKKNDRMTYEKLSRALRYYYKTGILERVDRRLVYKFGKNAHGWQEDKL
The settings on record: protein: recombinant; tags: N-terminal GST; dsDNA, one strand shown. The essentials:
as §1

The target of assay [17] is T12, ETV3 (Homo sapiens, UniProt P41162-2 1-143).
T12 sequence: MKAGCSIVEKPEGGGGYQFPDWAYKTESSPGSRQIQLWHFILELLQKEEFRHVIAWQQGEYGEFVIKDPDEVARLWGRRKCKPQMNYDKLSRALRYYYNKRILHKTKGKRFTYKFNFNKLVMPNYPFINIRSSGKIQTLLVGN
The settings on record: protein: recombinant; tags: N-terminal GST; dsDNA, one strand shown. The essentials: as §1

Assay [18] has as its target ETV6 (Homo sapiens, UniProt P41212 1-452). The conditions noted are these: protein: recombinant; tags: N-terminal GST; dsDNA, one strand shown. The essentials:
as §1

Chain of ETV6 (P41212 whole entry): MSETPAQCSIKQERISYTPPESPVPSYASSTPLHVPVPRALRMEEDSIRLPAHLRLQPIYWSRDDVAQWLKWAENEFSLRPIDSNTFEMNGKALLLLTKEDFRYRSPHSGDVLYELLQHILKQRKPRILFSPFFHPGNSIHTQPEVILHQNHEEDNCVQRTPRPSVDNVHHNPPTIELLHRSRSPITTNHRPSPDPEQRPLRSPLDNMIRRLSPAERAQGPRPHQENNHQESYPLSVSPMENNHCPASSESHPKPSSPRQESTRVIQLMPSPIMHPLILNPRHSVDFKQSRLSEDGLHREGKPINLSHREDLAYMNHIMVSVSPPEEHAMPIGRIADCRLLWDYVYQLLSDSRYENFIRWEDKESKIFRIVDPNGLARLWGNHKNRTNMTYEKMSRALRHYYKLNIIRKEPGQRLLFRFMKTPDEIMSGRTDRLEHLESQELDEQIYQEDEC
Chain of ELF4 (Q99607 whole entry): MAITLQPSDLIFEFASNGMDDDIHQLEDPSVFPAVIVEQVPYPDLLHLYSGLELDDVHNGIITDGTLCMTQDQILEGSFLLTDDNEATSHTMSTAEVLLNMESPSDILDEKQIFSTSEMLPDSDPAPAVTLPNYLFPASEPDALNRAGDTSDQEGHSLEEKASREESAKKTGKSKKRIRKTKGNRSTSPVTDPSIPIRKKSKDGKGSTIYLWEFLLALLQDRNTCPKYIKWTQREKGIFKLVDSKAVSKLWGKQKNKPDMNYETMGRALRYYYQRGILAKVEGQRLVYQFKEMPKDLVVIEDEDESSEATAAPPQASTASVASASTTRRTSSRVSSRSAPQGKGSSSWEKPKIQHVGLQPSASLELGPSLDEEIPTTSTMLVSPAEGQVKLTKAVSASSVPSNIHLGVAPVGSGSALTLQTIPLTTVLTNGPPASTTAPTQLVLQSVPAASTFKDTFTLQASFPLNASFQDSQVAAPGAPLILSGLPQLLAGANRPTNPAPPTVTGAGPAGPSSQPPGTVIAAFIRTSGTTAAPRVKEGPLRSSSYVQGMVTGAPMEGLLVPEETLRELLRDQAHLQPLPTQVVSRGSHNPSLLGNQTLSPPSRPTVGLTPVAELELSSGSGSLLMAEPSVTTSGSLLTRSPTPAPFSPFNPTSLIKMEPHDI
Chain of ETV1 (P50549 whole entry): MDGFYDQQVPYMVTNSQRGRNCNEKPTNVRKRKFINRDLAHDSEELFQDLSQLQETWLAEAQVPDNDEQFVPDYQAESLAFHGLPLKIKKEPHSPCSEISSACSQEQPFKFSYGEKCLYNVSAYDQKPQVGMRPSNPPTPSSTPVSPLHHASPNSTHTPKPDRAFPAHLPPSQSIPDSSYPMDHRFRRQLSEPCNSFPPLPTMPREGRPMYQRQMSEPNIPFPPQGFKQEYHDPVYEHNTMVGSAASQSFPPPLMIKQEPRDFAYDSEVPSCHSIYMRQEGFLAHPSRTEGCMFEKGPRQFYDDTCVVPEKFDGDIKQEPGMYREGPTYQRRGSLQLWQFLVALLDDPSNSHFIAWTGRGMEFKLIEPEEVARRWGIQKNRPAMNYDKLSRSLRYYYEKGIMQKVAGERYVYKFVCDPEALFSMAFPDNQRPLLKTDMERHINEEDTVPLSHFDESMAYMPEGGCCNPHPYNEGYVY
Chain of ETV5 (P41161 whole entry): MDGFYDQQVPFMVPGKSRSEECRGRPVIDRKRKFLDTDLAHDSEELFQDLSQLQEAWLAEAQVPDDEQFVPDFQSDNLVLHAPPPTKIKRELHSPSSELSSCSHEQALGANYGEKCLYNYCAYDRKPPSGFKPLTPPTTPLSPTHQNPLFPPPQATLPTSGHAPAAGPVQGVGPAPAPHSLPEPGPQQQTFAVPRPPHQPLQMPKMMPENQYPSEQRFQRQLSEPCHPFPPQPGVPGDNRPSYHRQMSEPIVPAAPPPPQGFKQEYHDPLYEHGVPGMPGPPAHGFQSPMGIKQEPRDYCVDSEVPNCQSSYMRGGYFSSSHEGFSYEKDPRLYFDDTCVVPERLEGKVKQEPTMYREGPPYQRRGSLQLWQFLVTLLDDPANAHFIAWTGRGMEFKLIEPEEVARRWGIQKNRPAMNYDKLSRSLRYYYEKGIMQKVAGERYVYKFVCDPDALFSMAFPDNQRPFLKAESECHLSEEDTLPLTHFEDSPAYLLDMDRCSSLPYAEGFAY
Chain of CRX (O43186 whole entry): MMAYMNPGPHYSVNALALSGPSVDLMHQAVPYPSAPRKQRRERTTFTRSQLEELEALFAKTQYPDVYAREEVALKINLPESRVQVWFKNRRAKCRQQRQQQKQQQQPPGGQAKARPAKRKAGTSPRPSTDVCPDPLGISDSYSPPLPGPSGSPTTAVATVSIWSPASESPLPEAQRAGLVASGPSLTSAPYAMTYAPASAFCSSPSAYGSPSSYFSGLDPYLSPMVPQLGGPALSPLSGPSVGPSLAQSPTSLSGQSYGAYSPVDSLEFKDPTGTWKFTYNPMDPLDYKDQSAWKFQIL
Chain of HSF1 (Q00613 whole entry): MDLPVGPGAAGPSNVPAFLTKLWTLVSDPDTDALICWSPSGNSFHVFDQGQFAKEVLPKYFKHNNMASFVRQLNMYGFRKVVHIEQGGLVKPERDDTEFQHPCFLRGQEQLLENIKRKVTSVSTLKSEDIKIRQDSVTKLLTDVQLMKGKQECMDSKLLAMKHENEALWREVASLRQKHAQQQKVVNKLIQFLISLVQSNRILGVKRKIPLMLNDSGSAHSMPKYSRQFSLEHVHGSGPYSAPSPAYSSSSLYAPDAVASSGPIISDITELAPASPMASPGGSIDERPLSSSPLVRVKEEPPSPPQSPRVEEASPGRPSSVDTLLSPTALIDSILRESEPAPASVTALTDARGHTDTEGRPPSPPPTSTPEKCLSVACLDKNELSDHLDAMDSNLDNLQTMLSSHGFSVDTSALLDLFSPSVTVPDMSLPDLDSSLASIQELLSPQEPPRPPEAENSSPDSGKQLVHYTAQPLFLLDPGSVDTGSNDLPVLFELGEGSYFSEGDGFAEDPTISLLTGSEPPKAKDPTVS

On to AATTGA, for which the binding signal in [1] is 1.11 fold enrichment (6-mer frequency, TF over GST control); in [2], 1.22 fold enrichment (6-mer frequency, TF over GST control); in assay [3] it was 1.05 fold enrichment (6-mer frequency, TF over GST control); in assay [4] it was 1.1 fold enrichment (6-mer frequency, TF over GST control); in [5], 1.18 fold enrichment (6-mer frequency, TF over GST control); in assay [6] it was 1.18 fold enrichment (6-mer frequency, TF over GST control). Besides, the binding signal in [7] is 1.18 fold enrichment (6-mer frequency, TF over GST control); in [8], 1.3 fold enrichment (6-mer frequency, TF over GST control); in assay [9], 1.1 fold enrichment (6-mer frequency, TF over GST control); in assay [10] it was 1.21 fold enrichment (6-mer frequency, TF over GST control); in [11], 1.24 fold enrichment (6-mer frequency, TF over GST control); in assay [12] it was 1.13 fold enrichment (6-mer frequency, TF over GST control). Moreover, the binding signal was 1.26 fold enrichment (6-mer frequency, TF over GST control) in [13]; 1.15 fold enrichment (6-mer frequency, TF over GST control) in assay [14]; 1.28 fold enrichment (6-mer frequency, TF over GST control) in assay [15]; 1.21 fold enrichment (6-mer frequency, TF over GST control) in assay [16]; 1.17 fold enrichment (6-mer frequency, TF over GST control) in assay [17]; 1.19 fold enrichment (6-mer frequency, TF over GST control) in [18].
